Screening results as filed in PubChem.
Cycloheximide cs: affects cycloheximide protein synthesis inhibition readout, counter-screen; cell reporter, cycloheximide protein synthesis inhibition counterscreen; max response, %; 300,000 compounds, 12% hits; in the data active = max response mostly above about 13%, no sharp cut-off; inactive = mostly below about 14%; also: read at 38.3 µM for the half of the compounds with a filed dose
Sm TGR block: blocks Schistosoma mansoni thioredoxin glutathione reductase; 360,000 compounds, 3% hits; Q962Y6; purified TGR, DTNB reduction, TNB absorbance 405 nm; Potency, µM (titrated, usually from 114 µM), actives largely listed as inhibitors; AID 485364; also: nearly all actives have a fitted effect of over 60% in size
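TGR 20 nM + NADPH 100 uM (dispensed conc.), cpd preinc 15 min RT; start with NADPH (500 uM addition) then DTNB (15 mM addition). Kinetic TNB absorbance, 405 nm filter. Four-parameter Hill fit across titration.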
LmPK inhibitor: blocks Leishmania mexicana pyruvate kinase activity; 290,000 compounds, 0.37% hits; AID 1721; purified LmPK, Kinase-Glo ATP luminescence, 1 h; Potency, µM (titrated, usually from 57.5 µM), actives largely listed as inhibitors; Q27686
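Kinase-Glo luminescence read after 1 h RT reaction of 0.1 nM LmPK with 0.5 mM PEP and 0.1 mM ADP. Activity scaled between uninhibited and enzyme-free controls.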
Giardia FBPA inh: blocks Giardia fructose-bisphosphate aldolase activity; A8B2U2; purified Giardia FBPA; Potency, µM (titrated, usually from 59.6 µM), hits mostly inhibitors; 290,000 compounds, 0.71% hits; AID 2451; also: nearly all actives have a fitted effect of over 55% in size
Target sequence (A8B2U2 whole entry, looked up): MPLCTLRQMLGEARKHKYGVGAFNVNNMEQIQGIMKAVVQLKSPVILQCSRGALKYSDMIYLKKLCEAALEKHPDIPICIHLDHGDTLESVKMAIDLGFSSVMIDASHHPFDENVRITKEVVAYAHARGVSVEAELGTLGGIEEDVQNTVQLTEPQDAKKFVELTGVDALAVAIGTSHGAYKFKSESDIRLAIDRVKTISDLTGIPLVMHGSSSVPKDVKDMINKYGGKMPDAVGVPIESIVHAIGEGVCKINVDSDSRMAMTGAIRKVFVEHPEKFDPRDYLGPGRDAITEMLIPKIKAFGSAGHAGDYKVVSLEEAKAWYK
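40 nM FBPA preincubated 10 min at RT with compound (up to 57.5 uM final), then substrate plus GAPDH/TPI/NAD/arsenate coupling and diaphorase/resazurin added. Fluorescence read after 20 min at RT, 525/598 nm.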
Tb PYK inh: blocks Trypanosoma brucei pyruvate kinase. AID 624173. Potency, µM (series often up to 76.8 µM), usual class: inhibitors. 410,000 compounds, 0.12% hits. TbPYK enzyme, Kinase-Glo Plus ATP luminescence, 45 min. Q57TT1; also: nearly all actives have a fitted effect of over 50% in size
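Screened from lowest to highest concentration, compounds were pinned into TbPYK/substrate mixtures, and ADP (130 uM final) was added. Plates sat at room temperature for 45 min prior to Kinase-Glo Plus detection by luminescence.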
Shiga inhibitor: Shiga toxin inhibition; Vero cells, Shiga toxin protein synthesis inhibition reporter; inhibition, % at 38.7 µM; 290,000 compounds, 9.2% hits; in the data active = inhibition mostly above about 28%, no sharp cut-off; inactive = mostly below about 43%
A number is an active result; i = inactive; ? = inconclusive; nt = not tested or not shown; + = active, no number; [ ] = remark or other dose. This is one part of a sample in which hits are shown more often than they occur. Unless noted, calls follow the shape of the dose curve; as a rule, active = well fitted curve in the direction sought with a large enough effect; inconclusive = small, poorly fitted or top-dose-only effect, or another doubt; inactive = no such curve, though single readings can be large; an effect the other way counts as inactive or inconclusive.

SMILES	Cycloheximide cs	Sm TGR block	LmPK inhibitor	Giardia FBPA inh	Tb PYK inh	Shiga inhibitor
COc1ccc(/C=N/Nc2nnc(-c3ncc[nH]3)c3ccccc23)cc1	25	i	i	i	i	78
O=C(Nc1nnc(C2CCCCC2)s1)c1ccco1	34	i	i	i	i	80
Cc1sc2nc(SCC(=O)N3CCOCC3)[nH]c(=O)c2c1-c1ccccc1	i	i	i	?	i	i
Cn1ccnc1SCC(=O)Nc1ccc(Oc2ccccc2)cc1	24	i	i	i	i	i
COC(=O)C(C)Sc1nnc2cc(C)c3cc(C)cc(C)c3n12 (stereo not drawn)	nt	i	nt	nt	?	nt
Cn1c(Nc2ccc(Cl)cc2)cc(=O)n(C)c1=O	i	20µM	i	i	i	nt
Cc1ccsc1/C=N\Nc1cn[nH]c(=O)c1Cl	31.1	i	i[11.5 µM]	i	i	i
Nc1ccc2c(c1)OC1(CCCCC1)O2	i	14µM	i	?	i	i
CCOc1nc(C)ccc1-c1noc(-c2ccccc2OC)n1	24.3	i	i	i	i	i
CSc1nc(-c2cccs2)c(C#N)c(=O)[nH]1	8.9	i	i	i	i	i
O=C(Nc1cccc(-c2nc3ccccc3o2)c1)c1cccnc1	i	i	i	i	i	i
CCOc1ccc(CCNC(=O)CN2CCN(Cc3ccc(F)cc3Cl)C2=O)cc1OCC	nt	i	nt	nt	i	nt
Cc1ccc(S(=O)(=O)N2CCC[C@H]2C(=O)OCC(=O)Nc2ccc3c(c2)OCO3)cc1	nt	nt	nt	nt	i	nt
COC(=O)c1ccc(NC(=O)CN2C(=O)CSC2=O)cc1	15.5	i	i	i	i	i
COc1ccc(-c2n[nH]c(=S)n2/N=C/C=C\c2ccccc2OC)cc1	i	i	i	i	i	i
CCC(=O)Nc1ccccc1C(=O)C(=O)Nc1ccccc1	35	i	i	i	i	38
Cc1ccc(Cn2cc(CCC(=O)NCC(C)c3ccccc3)c3ccccc32)cc1 (stereo not drawn)	nt	i	nt	nt	i	nt
Cc1ccc(C(=O)OCC(=O)Nc2cc(Cl)ccc2C#N)o1	nt	nt	nt	nt	i	nt
Oc1cccc(C=Nc2cccc3ccccc23)c1O	i	7.9µM	i	?	?	i
COc1cc(OC)c2c(-c3cccc(-c4ccc(F)c(Cl)c4)c3)cc(=O)oc2c1	nt	nt	nt	nt	i	nt
CCOc1cc(CNCCSc2nnnn2-c2ccccc2)cc(Cl)c1OC	nt	i	nt	nt	i	nt
CCCCN(C(=O)C1CC(=O)N(Cc2ccc(C)cc2)C1)c1c(N)n(CC(C)C)c(=O)[nH]c1=O (stereo not drawn)	i	i	i	nt	i	i
Nc1nc2c(c(=O)[nH]1)N(C=O)[C@H](CNc1ccc(C(=O)N[C@@H](CCC(=O)O)C(=O)O)cc1)CN2	nt	nt	nt	i	i	nt
COc1cc(NC(=O)c2ccc3c(c2)OCCO3)ccc1NC(=O)c1ccco1	18.9	i	i	i	i	39.2
Fc1ccccc1CSc1nc2ncccc2[nH]1	44.8	i	i	i	i	63.3
SMILES	Cycloheximide cs	Sm TGR block	LmPK inhibitor	Giardia FBPA inh	Tb PYK inh	Shiga inhibitor
Cc1ccc(S(=O)(=O)NCc2nnnn2-c2ccc(F)cc2)cc1	nt	nt	nt	nt	i	nt
COc1ccc([C@]23Cc4cc(OC)c(OC)cc4C(O2)c2c(cc(-c4ccccc4)oc2=O)O3)cc1	i	?	i[11.5 µM]	i[12.9 µM]	nt	i
Cc1ccc2nc(NC(=O)C3CC3C)sc2c1 (stereo not drawn)	37.4	i	i	nt	i	94.3
Cc1ccc2cc3cc(C(=O)NCc4ccco4)oc3nc2c1	23	?	i	i	i	32
COC(=O)c1ccc(CSc2nc3ccc(S(N)(=O)=O)cc3[nH]2)cc1	i	i	i	?	i	i
COc1ccc(-c2csc(NC(=O)C3CCN(C(=O)c4ccc(F)cc4)CC3)n2)cc1OC	i	i	i	i	i	i
COc1cc(C2OCC3C(c4ccc(OC5OC(CO)C(O)C(O)C5O)c(OC)c4)OCC23)ccc1O (stereo not drawn)	i	35µM	i	i	i	i
O=C(CNS(=O)(=O)c1ccc2ccccc2c1)OCc1csc(-c2ccccc2)n1	20	i	i	i	i	i
Cc1ccc(C2=NNC(C(O)C(O)C(O)CO)S2)cc1 (stereo not drawn)	56.7	i	i	i	i	60.5
